Common to all, as to assay: yeast three-hybrid, YBZ-1, SC-Leu-His + 0.5 mM 3-AT, 4 days
What all share (settings): tags: N-Gal4 AD-HA kept; label: inside an RPR1-promoter hybrid RNA with tandem MS2 sites; ssRNA

One assay concerns the target PUM1 PUF domain R7-RCC (Homo sapiens, UniProt Q14671 828-1176, S1079R;N1080C;E1083C). The method in brief: (§1)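 The interaction score is the log change in variant frequency from input to selection. Scores were computed in log2 with a pseudocount of 1 for absent variants, using Illumina sequencing of PCR-amplified repeat regions. The input came from four days on SC-Leu and the selection from four days on SC-Leu-His + 0.5 mM 3-AT. The cells were strain YBZ-1 (LexA–MS2 coat fusion, HIS3 reporter) co-expressing Pumilio-1 PUF domain libraries and matching RNA elements from a centromeric plasmid.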

The target of another assay is PUM1 PUF domain R3-VYP (Homo sapiens, UniProt Q14671 828-1176, C935V;R936Y;Q939P). An outline of the steps: as §1
A further assay has as its target PUM1 PUF domain R3-LSK (Homo sapiens, UniProt Q14671 828-1176, C935L;R936S;Q939K). An outline of the steps:
as §1

A further assay addresses PUM1 PUF domain R3-PHH (Homo sapiens, UniProt Q14671 828-1176, C935P;R936H;Q939H). An outline of the steps: as §1
A further assay concerns the target PUM1 PUF domain R4-DWI (Homo sapiens, UniProt Q14671 828-1176, N971D;H972W;Q975I). An outline of the steps:
as §1

For a further assay, the target named is PUM1 PUF domain R4-GNT (Homo sapiens, UniProt Q14671 828-1176, N971G;H972N;Q975T). The method in brief: as §1
The target of a further assay is PUM1 PUF domain R4-PYS (Homo sapiens, UniProt Q14671 828-1176, N971P;H972Y;Q975S). An outline of the steps:
as §1

A further assay addresses PUM1 PUF domain R5-SRM (Homo sapiens, UniProt Q14671 828-1176, C1007S;Q1011M). An outline of the steps:
as §1

The target of another assay is PUM1 PUF domain R4-DFL (Homo sapiens, UniProt Q14671 828-1176, N971D;H972F;Q975L). The method in brief: as §1
For a further assay, the target named is T1, PUM1 PUF domain R6-SWG (Homo sapiens, UniProt Q14671 828-1176, N1043S;Y1044W;Q1047G).
T1 sequence: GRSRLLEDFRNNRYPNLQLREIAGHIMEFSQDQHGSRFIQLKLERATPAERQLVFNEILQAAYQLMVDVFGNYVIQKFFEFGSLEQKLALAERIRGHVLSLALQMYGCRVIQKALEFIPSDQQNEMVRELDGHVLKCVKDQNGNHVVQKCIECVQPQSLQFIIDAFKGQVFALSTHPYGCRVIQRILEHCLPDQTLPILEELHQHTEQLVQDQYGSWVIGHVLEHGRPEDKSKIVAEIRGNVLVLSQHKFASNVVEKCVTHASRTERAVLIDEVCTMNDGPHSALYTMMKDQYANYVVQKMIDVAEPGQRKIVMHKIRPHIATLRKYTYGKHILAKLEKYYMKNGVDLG
An outline of the steps:
as §1

Another assay addresses PUM1 PUF domain R8-GYR (Homo sapiens, UniProt Q14671 828-1176, N1122G;Q1126R). An outline of the steps:
as §1

Another assay addresses PUM1 PUF domain R8-RHW (Homo sapiens, UniProt Q14671 828-1176, N1122R;Y1123H;Q1126W). The method in brief:
as §1

Another assay deals with PUM1 PUF domain R8-KRK (Homo sapiens, UniProt Q14671 828-1176, N1122K;Y1123R;Q1126K). The method in brief:
as §1

As for “GGCUAGAACUAGUGGAUCCCCCGGCGCCCGGCGGCUCGAGCCCGGGUAAGUCUAAAUAGUCUGCAUGCCGCCGGGCGCCAUGCCUGCAGGUCGACUCUAGAAAACAUG”, the binding signal with PUM1 PUF domain R7-RCC was 2.43 log2 enrichment (interaction score).
Turning to “GGCUAGAACUAGUGGAUCCCCCGGCGCCCGGCGGCUCGAGCCCGGGUAAGUGUAAUUAGUCUGCAUGCCGCCGGGCGCCAUGCCUGCAGGUCGACUCUAGAAAACAUG”, the results for the binding signal with PUM1 PUF domain R3-VYP, with PUM1 PUF domain R3-LSK and with PUM1 PUF domain R3-PHH were 2.9 log2 enrichment (interaction score), 5.2 log2 enrichment (interaction score) and 2.2 log2 enrichment (interaction score), respectively.
With “GGCUAGAACUAGUGGAUCCCCCGGCGCCCGGCGGCUCGAGCCCGGGUAAGUGUACAUAGUCUGCAUGCCGCCGGGCGCCAUGCCUGCAGGUCGACUCUAGAAAACAUG”, the binding signal in the assay with PUM1 PUF domain R4-DWI is 5.64 log2 enrichment (interaction score); with PUM1 PUF domain R4-GNT it was 0.59 log2 enrichment (interaction score); with PUM1 PUF domain R4-PYS, 5.7 log2 enrichment (interaction score).
For “GGCUAGAACUAGUGGAUCCCCCGGCGCCCGGCGGCUCGAGCCCGGGUAAGUGUGAAUAGUCUGCAUGCCGCCGGGCGCCAUGCCUGCAGGUCGACUCUAGAAAACAUG”, the binding signal in the assay with PUM1 PUF domain R5-SRM was 1.99 log2 enrichment (interaction score).
With “GGCUAGAACUAGUGGAUCCCCCGGCGCCCGGCGGCUCGAGCCCGGGUAAGUGUAUAUAGUCUGCAUGCCGCCGGGCGCCAUGCCUGCAGGUCGACUCUAGAAAACAUG”, the binding signal was 3.55 log2 enrichment (interaction score) with PUM1 PUF domain R4-GNT, 5.95 log2 enrichment (interaction score) with PUM1 PUF domain R4-PYS and 2.93 log2 enrichment (interaction score) in the assay with PUM1 PUF domain R4-DFL.
On to “GGCUAGAACUAGUGGAUCCCCCGGCGCCCGGCGGCUCGAGCCCGGGUAAGUGUAAAUAGUCUGCAUGCCGCCGGGCGCCAUGCCUGCAGGUCGACUCUAGAAAACAUG”, for which the binding signal with PUM1 PUF domain R4-DWI is 6.41 log2 enrichment (interaction score); with PUM1 PUF domain R3-VYP, 5.74 log2 enrichment (interaction score); in the assay with PUM1 PUF domain R6-SWG, 4.18 log2 enrichment (interaction score); with PUM1 PUF domain R5-SRM, 2.84 log2 enrichment (interaction score); in the assay with PUM1 PUF domain R8-GYR, 5.16 log2 enrichment (interaction score); in the assay with PUM1 PUF domain R4-DFL, 5.04 log2 enrichment (interaction score). The values for the binding signal with PUM1 PUF domain R3-PHH, with PUM1 PUF domain R8-RHW and with PUM1 PUF domain R8-KRK were 4.19 log2 enrichment (interaction score), 2.9 log2 enrichment (interaction score) and 3.65 log2 enrichment (interaction score), respectively.

The values above are taken from article PMC8384837, “Expanding the binding specificity for RNA recognition by a PUF domain”.
